PostGolgi yeast: growth inhibition of a yeast mutant, post-Golgi transport screen; post-Golgi transport phenotypic cell assay; inhibition, % at 10 µM; hit rate 0.9% among 98,000;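 also: yeast cells grown in 1536-well plates; yeast grown about 18 h at 30C before absorbance read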
PLAP activator: activators of human placental alkaline phosphatase; P05187; purified PLAP enzyme, luminescent substrate read-out; active compounds read high; activation fold at 20 µM; hit rate 1.2% among 96,000; AID 696; in the data active = activation fold above about 2
PostGolgi ctrl: growth of the yeast control strain, post-Golgi counter-screen; efflux-deficient yeast background strain, growth absorbance A615, 16 h; inhibition, % at 10 µM; hit rate 5% among 98,000; AID 738
Cav3 T inh: human Cav3.2 channel inhibition, primary screen | Cav3.2-expressing cells, Fluo-4 calcium fluorescence FDSS; active compounds read low | O95180 | hit rate 4% among 100,000 | B-score at 10 µM;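 active = single-dose well whose peak fluorescence ratio is a statistical outlier from its plate by either plate-standardised score or position-corrected B-score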
DAT uptake mod: human DAT dopamine uptake with cocaine, either direction. Q01959. LLC-PK1 hDAT cells, [14C]-dopamine uptake with cocaine IC80; actives deviate in either direction. B-score at 10 µM. hit rate 1.3% among 110,000. AID 449768;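 active = Z score or B-score, a plate-position-corrected score, falls beyond the plate's 99.7% confidence bounds, in either direction; inactive = both scores lie inside the 99.7% bounds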
Target sequence (Q01959 whole entry, looked up): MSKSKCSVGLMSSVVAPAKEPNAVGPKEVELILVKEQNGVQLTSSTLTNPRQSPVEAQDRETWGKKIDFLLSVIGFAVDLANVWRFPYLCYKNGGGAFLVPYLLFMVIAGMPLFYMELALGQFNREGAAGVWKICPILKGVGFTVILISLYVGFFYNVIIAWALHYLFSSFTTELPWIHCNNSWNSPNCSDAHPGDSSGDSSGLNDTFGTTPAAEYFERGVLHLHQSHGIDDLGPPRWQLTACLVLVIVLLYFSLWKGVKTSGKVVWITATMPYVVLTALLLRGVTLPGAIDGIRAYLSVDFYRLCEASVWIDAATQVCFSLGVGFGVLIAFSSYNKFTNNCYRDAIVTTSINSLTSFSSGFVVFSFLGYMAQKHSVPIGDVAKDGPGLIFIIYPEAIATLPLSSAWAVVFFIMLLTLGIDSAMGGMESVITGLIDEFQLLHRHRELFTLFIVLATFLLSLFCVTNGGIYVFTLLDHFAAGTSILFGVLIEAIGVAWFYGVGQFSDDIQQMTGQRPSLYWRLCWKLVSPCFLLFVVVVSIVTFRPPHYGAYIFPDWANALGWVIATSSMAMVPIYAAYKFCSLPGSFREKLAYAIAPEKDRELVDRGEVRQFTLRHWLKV
D1 allo mod: allosteric modulators of human D1 dopamine receptor; AID 641; P21728; HEK293 D1, CRE-luciferase, dopamine EC30 potentiation; actives deviate in either direction; hit rate 5.9% among 58,000; B-score at 10 µM;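 active = luminescence count or its row- and column-corrected plate score outside the 99.7% band of the plate's sample wells, on either side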
D1 mod confirm: D1 receptor (human) allosteric modulation, confirmed. shares compounds with D1 allo mod. HEK293 D1 CRE-luciferase, dopamine EC30 potentiation; active compounds read high. luminescence at 10 µM. hit rate 88% among 2,200;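 active = luminescence in either of two replicates above the same-plate mean plus 3 SD of the low-dose dopamine control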
D1 ag no DA: activates D1 CRE-luciferase signal without dopamine present | shares compounds with D1 allo mod | HEK293 D1 CRE-luciferase, luminescence, no dopamine; active compounds read high | luminescence at 10 µM | hit rate 0.8% among 1,900; in the data active = luminescence above about 3900
Isoprot counter: isoproterenol response counter-screen activity for D1 modulators; shares compounds with D1 allo mod; HEK293 D1 CRE-luciferase, isoproterenol EC30 counter-screen; calls only at 10 µM; hit rate 63% among 2,200; AID 647;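 active = luminescence in either replicate above plate mean of wells with a partly effective reference agonist dose plus 3 SD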;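 also: isoproterenol raises cAMP through native beta-adrenoceptor Gs so signal bypasses D1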
Of the large screens only hits and unclear results are named; the others gave an inactive call (follow-up assays come after a bar, where shown). Hits are enriched below; roughly 12% of the tested compounds scored in any of these assays. Rule as the data show it, unless noted: active = inhibition above about 30%; inactive = the rest.

O=C(O)c1ccc(CSc2nnc(COc3ccc(Cl)cc3Cl)o2)cc1	Cav3 T inh -9.2, D1 allo mod 5.6 | D1 mod confirm 10144 | Isoprot counter active
COc1cccc(C2CC(c3ccc(F)cc3)Nc3nc(N)nn32)c1 (stereo not drawn)	none
Cc1ccc(-n2c(SCC(=O)OC(C)C)nnc2-c2cnccn2)cc1	D1 allo mod 4.6 | D1 mod confirm 8068 | D1 ag no DA inactive | Isoprot counter inactive
O=C(CCN1C(=O)c2ccccc2C1=O)Nn1cnnc1	none
C=CCN(CC(=O)NCc1ccccc1)C(=O)c1csnn1	D1 allo mod 3 | D1 mod confirm inactive | D1 ag no DA inactive | Isoprot counter inactive
COC(=O)c1sc(NC(=O)CSc2nc3cccnc3n2C2CCCCC2)nc1C	D1 allo mod 9.5 | D1 mod confirm 10416 | D1 ag no DA inactive | Isoprot counter active
CC(=O)c1cc(C(=O)Nc2ccc(C(=O)O)cc2)oc1C	none (no result: D1 allo mod)
Cc1cc(C)nc(NC(=O)CSc2nc3ccccc3s2)n1	none (no result: D1 allo mod)
N#Cc1nc(-c2ccccc2Cl)oc1N1CCOCC1	D1 allo mod 4.8 | D1 mod confirm 7844 | D1 ag no DA inactive | Isoprot counter inactive
COC(=O)CSc1nnc([C@H](CC(C)C)NC(=O)OC(C)(C)C)o1	none
Cc1ccc(C)c(N2CCN(c3ncnc4c3cnn4-c3ccccc3)CC2)c1	none
c1cnc(Oc2ccc(-c3nnco3)cc2)cn1	none
CCOc1ccc2nc(SCC#N)c(C#N)cc2c1	none
Clc1ccc(-n2nnnc2-c2ccccc2)cc1	D1 allo mod 3.5 | D1 mod confirm 8784 | D1 ag no DA inactive | Isoprot counter inactive
Cc1cc(-c2ccccc2)c(C#N)c(SCC(N)=O)n1	D1 allo mod 5 | D1 mod confirm 8124 | D1 ag no DA inactive | Isoprot counter inactive
COc1ccc(-c2nn3c(-c4ccccc4)nnc3s2)cc1	D1 allo mod 5.5 | D1 mod confirm 11796 | D1 ag no DA inactive | Isoprot counter active
Cc1cccc(C)c1NC(=O)CN(C)CC(=O)Nc1cc(Cl)ccc1C#N	none (no result: D1 allo mod)
Nc1nc(CN2CCN(c3ccccn3)CC2)nc(Nc2ccc(Cl)cc2)n1	D1 allo mod 4.28 | D1 mod confirm 6700 | D1 ag no DA inactive | Isoprot counter inactive
CCOC(=O)c1c(/N=C/N(C)C)sc(C(=O)OC)c1C	D1 allo mod 3.7 | D1 mod confirm 8988 | Isoprot counter active
Cn1c(=O)c2c(SC3CCCC3)nc(CC(C)(C)C)nc2n(C)c1=O	none (no result: PostGolgi yeast, PLAP activator, PostGolgi ctrl, Cav3 T inh, DAT uptake mod)
COc1ccc(Cn2c(CCCO)nc3ccccc32)cc1OC	D1 allo mod 14 | D1 mod confirm 15968 | D1 ag no DA inactive | Isoprot counter active
Cc1ccc(NC(=O)C2(N(CC(C)C)C(=O)Cn3nnnc3N)CCCCC2)cc1	D1 allo mod 5.4 | D1 mod confirm inactive | Isoprot counter inactive
CCNc1nc(NC(C)C)nc(N(C#N)CCOc2ccc(Cl)cc2Cl)n1	PostGolgi ctrl 38.7, Cav3 T inh -9.44, D1 allo mod 3.19 | D1 mod confirm 11108 | D1 ag no DA inactive | Isoprot counter active
C=CCSc1nc2c(c(=O)[nH]c(=O)n2C)n1C/C=C(/C)Cl	D1 allo mod 19.2 | D1 mod confirm 20956 | Isoprot counter active
CCOc1cc(C(=O)Nc2ccc3c(c2)OCO3)ccc1OC(F)F	D1 allo mod 7.6 | D1 mod confirm 13356 | D1 ag no DA inactive | Isoprot counter active
Cc1ccc(C2CC(c3ccccc3OC(F)F)Nc3ncnn32)cc1 (stereo not drawn)	none
Cn1nnc2cc(C(=O)NC3CCCCC3)ccc21	none
COc1cccc(OC)c1-c1nn2c(-c3cc(-c4ccccc4)n[nH]3)nnc2s1	none
Cc1cc(C(=O)CSc2n[nH]c(N)n2)c(C)n1-c1ccc(F)cc1	none (no result: PostGolgi yeast, PLAP activator, PostGolgi ctrl, D1 allo mod)
O=S(=O)(Nc1cc(Cl)ccc1N1CCCCC1)c1cccs1	Cav3 T inh -5.69, D1 allo mod 28.6 | D1 mod confirm 7016 | D1 ag no DA inactive | Isoprot counter inactive
CCn1c(SCc2cccnc2)nc2c1c(=O)n(C)c(=O)n2C	D1 allo mod 5 | D1 mod confirm 5832 | D1 ag no DA inactive | Isoprot counter inactive
O=C(COc1ccccc1)Nc1ccccc1N1CCCCC1	D1 allo mod 3.4 | D1 mod confirm inactive | Isoprot counter inactive
COc1nc(N2CCOCC2)nc(-n2cccc2)n1	D1 allo mod 16.7 | D1 mod confirm 12956 | D1 ag no DA inactive | Isoprot counter active
COc1ccc(C2(C(=O)N3CCCC3)CCOCC2)cc1OC	none
CCc1nc2ccccc2c(=O)n1CCCCn1c(CC)nc2ccccc2c1=O	none (no result: PostGolgi yeast, PLAP activator, PostGolgi ctrl, Cav3 T inh, DAT uptake mod)
Cc1nc2cc(-c3cccc(F)c3)nn2c(N2CCN(C(=O)c3ccco3)CC2)c1C	none (no result: Cav3 T inh, DAT uptake mod, D1 allo mod)
O=C(/C=C/c1ccc2c(c1)OCO2)NCCSCc1cccc(Cl)c1	none (no result: Cav3 T inh, DAT uptake mod, D1 allo mod)
Cc1noc(C)c1COc1ccc(C(=O)NCc2ccccn2)cc1	none
c1ccc(CN2CCN(C3=Nc4cccc5cccc3c45)CC2)cc1	none (no result: D1 allo mod)
Cc1cc(Nc2ccc(C)c(F)c2)n2ncnc2n1	D1 allo mod 3.29 | D1 mod confirm inactive | D1 ag no DA inactive | Isoprot counter inactive
Cc1c2c(nc3c(C(=O)NC4CCCCC4C)cnn13)CCCC2 (stereo not drawn)	PostGolgi ctrl 56.3, D1 allo mod 8.18 (no result: Cav3 T inh, DAT uptake mod) | D1 mod confirm 10904 | Isoprot counter active
c1nc(N2CCCCC2)c2[nH]cnc2n1	none
N=c1c(S(=O)(=O)c2ccccc2)cc2c(=O)n3ccccc3nc2n1CCN1CCOCC1	none (no result: PostGolgi yeast, PLAP activator, PostGolgi ctrl, Cav3 T inh, DAT uptake mod)
COc1cc2c(cc1OC)-c1cc(N3CCCCCC3)nc(=O)n1CC2	D1 allo mod 3.9 | D1 mod confirm 21696 | D1 ag no DA inactive | Isoprot counter active
Cc1cc(C)nc(SCC(=O)N2CCC(C(N)=O)CC2)n1	none
Cc1ccc(C(C(=O)NCc2ccco2)N(C(=O)CNC(=O)c2cccs2)c2c(C)cc(C)cc2C)cc1 (stereo not drawn)	none (no result: D1 allo mod)
CC(C)c1nc(N2CCN(C(=O)c3ccco3)CC2)c2c3c(sc2n1)CCCC3	none
CCC(=O)Nc1ccc(NC(=O)CSc2nnnn2C(C)C)cc1	none
FC(F)Sc1nnc(-c2cccs2)n1-c1ccccc1	D1 allo mod 6.9 | D1 mod confirm 13848 | D1 ag no DA inactive | Isoprot counter active
O=[N+]([O-])c1ccc(N2CCN(CCO)CC2)cc1Sc1nc2ccccc2[nH]1	none (no result: Cav3 T inh, DAT uptake mod, D1 allo mod)
CCOc1nc(OCC)nc(N2CCC(C)CC2)n1	D1 allo mod 27.2 | D1 mod confirm 26964 | D1 ag no DA inactive | Isoprot counter active

Bioassay records deposited in PubChem BioAssay by several laboratories.
